Only some compounds are listed: those with a hit (about 13% of all), similar ones and a draw of the others.
Shiga toxin inh: inhibitors of Shiga toxin in Vero cells. Vero cells, Shiga toxin protein synthesis inhibition reporter. inhibition, % at 38.7 µM. 290,000 compounds, 9.2% hits; in the data active means inhibition mostly above about 28%, no sharp cut-off; inactive means mostly below about 43%; further: 0% is about no effect
HCV inh: HCV inhibition | Huh7.5.1 HCVcc-Cre infection, luciferase reporter, 44 h | Potency, µM (top dose mostly 41.8 µM), for inactives: at the top dose activity change, negative = inhibition, hits mostly inhibitors | 340,000 compounds, 3.4% hits | AID 651820; active means well fitted inhibition curve with a large enough effect; inconclusive means small, poorly fitted or top-dose-only effect, or another doubt; inactive means no such curve, though single readings can be large or run the other way; further: potency means the concentration at half of the fitted maximal effect; on the % scale 0 is the no-effect control and ±100 the full control effect
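HCVcc-Cre virus at an moi near 0.5 was added right after compound to cells cultured 4 h from seeding (1,000 cells/well). Luciferase activity was determined 44 h later, 15 min after substrate addition at RT.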
FMDV inh: foot and mouth disease virus antiviral activity; FMDV antiviral cell-based qHTS; AID 1159524; 410,000 compounds, 1.2% hits; Potency, µM (doses to about 57.9 µM), without a hit: at the top dose activity change, negative = inhibition, actives largely listed as inhibitors; calls by dose curve; tested in HEK293T cells; further: read-out not given here; potency means the concentration at half of the fitted maximal effect; on the % scale 0 is the no-effect control and ±100 the full control effect; nearly all actives have a fitted effect of over 45% in size
MARV entry inh: blocks Marburg virus binding to or entry into cells | Potency, µM (top dose mostly 37.8 µM), inactives show top-dose activity change, negative = inhibition, actives largely listed as inhibitors | 300,000 compounds, 1.8% hits | Marburg virus pseudotyped entry inhibition, cell reporter; calls by dose curve; tested in HEK293 cells; further: potency means the concentration at half of the fitted maximal effect; on the % scale 0 is the no-effect control and ±100 the full control effect
LASV entry inh: Lassa virus entry inhibition; Lassa virus pseudotype entry inhibition, cell reporter; Potency, µM (top dose mostly 37.9 µM), for inactives: at the highest dose activity change, negative = inhibition, most hits filed as inhibitors; 300,000 compounds, 1.2% hits; calls by dose curve; tested in HEK293 cells; further: potency means the concentration at half of the fitted maximal effect; on the % scale 0 is the no-effect control and ±100 the full control effect; nearly all actives have a fitted effect of over 50% in size
Cycloheximide cs: affects cycloheximide protein synthesis inhibition readout, counter-screen; cell reporter, cycloheximide protein synthesis inhibition counterscreen; max response, %; 300,000 compounds, 12% hits; AID 2314; in the data active means max response mostly above about 13%, no sharp cut-off; inactive means mostly below about 14%; further: read at 38.3 µM for the half of the compounds with a filed dose; 0% is about no effect
* = called active by the depositor; [ ] = remark or other dose.

CCN(CC)N=Nc1[nH]nc2nc(C)cc(C)c12 was read as Shiga toxin inh 4, HCV inh -16%, FMDV inh 23%, MARV entry inh 11%, LASV entry inh -12% and Cycloheximide cs 25.
For COc1ccc(Cl)cc1NC(=O)c1cc2c(s1)-c1ccccc1OC2 the results were FMDV inh -12% and MARV entry inh 1%[46.1 µM].
CCCCCCC(=O)NN1CCN(C)CC1 was read as Shiga toxin inh -23, HCV inh 4%, FMDV inh 5%, MARV entry inh 16%, LASV entry inh 12% and Cycloheximide cs 1.
O=[N+]([O-])c1cccc(-c2nnc(-c3ccccc3F)o2)c1 was read as Shiga toxin inh 22*, HCV inh -7%, FMDV inh 63% and Cycloheximide cs 30*.
Screening Cn1nc(-c2ccc3c(c2)OCCO3)c2ccccc2c1=O returned Shiga toxin inh -15, HCV inh -23%, FMDV inh inconclusive, MARV entry inh inconclusive, LASV entry inh -14%[46.1 µM] and Cycloheximide cs -2.
Cc1nnn(C23CC4CC(CC(C4)C2)C3)n1 was read as Shiga toxin inh 16, HCV inh 8%, FMDV inh 1%, MARV entry inh 2%, LASV entry inh 4% and Cycloheximide cs -2.
Screening COc1cc(C2CC(=O)c3c([nH]c(C(=O)OCC4CCCCC4)c3C)C2)cc(OC)c1OC (stereo not given) returned FMDV inh inconclusive, MARV entry inh inconclusive and LASV entry inh -7%[46.1 µM].
For OC(CNCc1ccc(Cl)cc1)(c1ccccc1)c1ccc(F)cc1 (stereo not given) the results were Shiga toxin inh -15, HCV inh -24%, FMDV inh -2%, MARV entry inh inconclusive, LASV entry inh -18% and Cycloheximide cs 1.
CCCCN(C(=O)c1ccc2c(c1)S(=O)(=O)N=C1CCCCCN12)c1c(N)n(CC(C)C)c(=O)[nH]c1=O was read as HCV inh 17% and FMDV inh -12%.
`COc1ccccc1-c1cc(C(=O)NC(C)c2ccccc2)no1` (stereo not given) gave Shiga toxin inh -18, FMDV inh 23%, MARV entry inh -10%, LASV entry inh 22%[14.3 µM] and Cycloheximide cs 7.
For O=C(/C=C/c1ccccc1)NC(=S)Nc1ccccc1O the results were Shiga toxin inh 81*, HCV inh -21%, FMDV inh 3%, MARV entry inh inconclusive, LASV entry inh inconclusive and Cycloheximide cs 33*.
For Cc1cc(C(=O)CSC(C)c2nc3ccccc3c(=O)[nH]2)c(C)n1C (stereo not given) the results were Shiga toxin inh -3, HCV inh 2%, FMDV inh 6%, MARV entry inh 17%, LASV entry inh -5% and Cycloheximide cs 4.
CSCCC(C(=O)Nc1c(C)cccc1C)N(C)CCc1ccccc1 (stereo not given) was read as FMDV inh -19%.
For COc1ccc(-c2cn3cccnc3n2)cc1NC(=O)c1ccc(Br)o1 the results were Shiga toxin inh 5, HCV inh 11µM*, FMDV inh -5%, MARV entry inh 0%, LASV entry inh -24% and Cycloheximide cs 12.
For C/C=C/c1ccc(OCC(=O)OCC)c(OC)c1 the results were Shiga toxin inh 37, HCV inh 7%, FMDV inh -11%, MARV entry inh inconclusive, LASV entry inh 10%[46.1 µM] and Cycloheximide cs 14*.
Screening CN(CC(=O)N1CCN(Cc2ccccc2)CC1)C(=O)Cc1ccc(Cl)c(Cl)c1 returned HCV inh inconclusive, FMDV inh 1%, MARV entry inh -13%[46.1 µM] and LASV entry inh -4%[46.1 µM].
For CCOc1ccc(NC(=O)[C@@H](NC(=O)c2ccco2)C(C)C)cc1 the results were Shiga toxin inh -3, HCV inh -13%, FMDV inh -10% and Cycloheximide cs 1.
FC(F)(F)c1ccc(NC(=S)NC2CCCCC2)cc1 was read as Shiga toxin inh 82*, HCV inh inconclusive, FMDV inh 44%, MARV entry inh inconclusive, LASV entry inh inconclusive and Cycloheximide cs 44*.
O=C(NNC(=S)Nc1ccc(Br)cc1)c1ccccc1Br was read as Shiga toxin inh 72, HCV inh -10%, FMDV inh 16%, MARV entry inh 2%, LASV entry inh inconclusive and Cycloheximide cs 11.

Bioassay records deposited in PubChem BioAssay by National Center for Advancing Translational Sciences (NCATS).
